Results filed as inconclusive are left out. Where a call stands in place of a potency, no number is given. Values without a mark were called inactive. Activity calls are given as the source filed them. Unless noted, calls come from the whole dose curve.
Key:
[1] = qHTS assay to identify small molecule antagonists of the vitamin D receptor (VDR) signaling pathway - cell viability counter screen (AID 743225; active = well fitted curve in the direction sought with a large enough effect in the repeat runs; an effect the other way counts as inactive or inconclusive; note: nearly all actives have a fitted effect of over 50% in size; note: potency is the fitted concentration of half-maximal effect)
Method in brief: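 Cells (VDR-UAS-bla HEK 293T) are plated, rested 4 h at 37C, dosed with compound and 3 nM final 1-alpha,25-dihydroxy vitamin D3, and incubated 16 h. Viability is taken from CellTiter-Glo luminescence in the reporter wells.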

[2] = qHTS assay to identify small molecule agonists of the NFkB signaling pathway (AID 1159509; active = well fitted curve in the direction sought with a large enough effect in the signal ratio in the repeat runs, not every such curve was filed as active; the % refers to the signal ratio; note: series mostly up to about 61 µM)
Method in brief: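 Pathway activation was measured in ME-180 cells stably expressing beta-lactamase under NF-kB response element control. Substrate cleavage was read as the 460/530 nm emission shift after 5 hr compound incubation.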

[3] = qHTS assay to identify small molecule agonists of the NFkB signaling pathway - cell viability counter screen (AID 1159515); note: series mostly up to about 61 µM; nearly all actives have a fitted effect of over 55% in size
Method in brief: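 Counter screen run alongside the NFkB-bla agonist assay: ME-180 reporter cells exposed to compounds for 5 hr, then lysed with CellTiter-Glo in the same wells. Luminescence, read after 30 min, reflects viable cells.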

[4] = qHTS assay to identify small molecule agonists of the endoplasmic reticulum stress response signaling pathway (AID 1159516; active = well fitted activation curve with a large enough effect in the signal ratio in the repeat runs, not every such curve was filed as active; the % refers to the signal ratio)
Method in brief: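 For this screen, HeLa cells stably carrying beta-lactamase under the ER stress response element received test compounds, positive controls or DMSO for 5 hr at 37 C; B/G FRET substrate was then added and dual-wavelength emission recorded.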

[5] = qHTS assay to identify small molecule agonists of the endoplasmic reticulum stress response signaling pathway - cell viability counter screen (AID 1159517); note: series mostly up to about 61 µM; nearly all actives have a fitted effect of over 50% in size
Method in brief: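 ESRE-bla HeLa cells (1,500/well) were plated overnight at 37 C and exposed to compounds for 5 hr. After the 2 hr beta-lactamase substrate read, CellTiter-Glo went into the same wells, and luminescence was read after 30 min at room temperature.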

[6] = qHTS assay to identify small molecule antagonists of the retinoid-related orphan receptor gamma (ROR-gamma) signaling pathway - cell viability counter screen (AID 1159520; active = well fitted curve in the direction sought with a large enough effect in the repeat runs; an effect the other way counts as inactive or inconclusive; note: nearly all actives have a fitted effect of over 50% in size; note: potency is the fitted concentration of half-maximal effect)
Method in brief: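 Cytotoxicity was read from cellular ATP (CellTiter-Glo luminescence) after 16 hr at 37 C with 1 uM doxycycline induction. The inducer was added 2 hr after compound transfer to Tet-on ROR gamma CHO cells.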

[7] = qHTS assay to identify small molecule agonists of the AP-1 signaling pathway (AID 1159526)
[8] = target: Nuclear receptor ROR-gamma (Homo sapiens) (UniProt P51449); test: qHTS assay to identify small molecule antagonists of the retinoid-related orphan receptor gamma (ROR-gamma) signaling pathway (AID 1159521; active = well fitted curve in the direction sought with a large enough effect in the repeat runs; an effect the other way counts as inactive or inconclusive; note: nearly all actives have a fitted effect of over 50% in size; note: potency is the fitted concentration of half-maximal effect)
Method in brief: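 RORγ antagonism is scored from reduced reporter luminescence in Tet-on CHO cells. Induction used 1 uM final doxycycline hyclate for 16 h at 37 C, following a 2 h compound exposure.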

[9] = qHTS assay to identify small molecule agonists of the AP-1 signaling pathway - cell viability counter screen (AID 1159525); note: nearly all actives have a fitted effect of over 55% in size
Method in brief: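 Intracellular ATP by Cell Titer Glo luminescence (30 min, RT) in the same ME-180 AP-1-bla wells after the 5 h compound exposure at 37 °C. Normalised to tetra n-octyl ammonium bromide and DMSO controls.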

[10] = target: Retinoic acid receptor RXR-alpha (Homo sapiens) (UniProt P19793); test: qHTS assay to identify small molecule agonists of the RXR signaling pathway (AID 1159527); note: nearly all actives have a fitted effect of over 35% in size
Sequence of Retinoic acid receptor RXR-alpha (Homo sapiens) (P19793 whole entry, looked up): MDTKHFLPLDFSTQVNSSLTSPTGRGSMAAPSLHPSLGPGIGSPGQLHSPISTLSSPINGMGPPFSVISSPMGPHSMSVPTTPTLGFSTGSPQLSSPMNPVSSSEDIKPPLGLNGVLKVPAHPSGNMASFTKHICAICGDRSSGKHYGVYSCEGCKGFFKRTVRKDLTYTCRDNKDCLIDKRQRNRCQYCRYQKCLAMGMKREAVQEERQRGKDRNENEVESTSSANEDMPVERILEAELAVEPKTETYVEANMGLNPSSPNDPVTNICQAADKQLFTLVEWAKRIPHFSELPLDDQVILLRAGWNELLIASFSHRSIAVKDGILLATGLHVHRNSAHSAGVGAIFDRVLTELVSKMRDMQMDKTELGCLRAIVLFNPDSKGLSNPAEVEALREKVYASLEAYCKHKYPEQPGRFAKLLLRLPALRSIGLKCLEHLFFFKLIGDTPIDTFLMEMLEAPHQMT
Method in brief: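 qHTS of the Tox21 10K library in GeneBLAzer RXR-alpha HEK 293T cells carrying a beta-lactamase reporter […]; 16 hr treatment, 9-cis retinoic acid as agonist control, FRET read-out.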

Row | Compound | Potency [1] | outcome [2] | outcome [3] | outcome [4] | outcome [5] | Potency [6] | outcome [7] | Potency [8] | outcome [9] | Potency [10] | activity, negative = cytotoxicity [6] | activation [7]
1 | O=c1[nH]c2ccc(S(=O)CCN3CCC(Cc4ccc(F)cc4)CC3)cc2o1 (configuration not stated) | inactive | inactive | inactive | inactive | inactive | inactive | inactive | – | – | – | – | –
2 | CCCCCCOC(=O)C(C)C | inactive | inactive | inactive | inactive | inactive | – | inactive | inactive | inactive | – | – | –
3 | O=C(O)C(Cc1cc(I)c(O)c(I)c1)c1ccccc1 (configuration not stated) | inactive | inactive | inactive | inactive | inactive | inactive | inactive | – | – | – | – | –
4 | O=C(CCCN1CCN(c2ccc(F)cc2)CC1)NC1c2ccccc2CSc2ccccc21 (configuration not stated) | 23.9 µM (active) | inactive | inactive | inactive | inactive | – | inactive | 13.3 µM (active) | inactive | – | – | –
5 | C1COCO1 | inactive | inactive | inactive | inactive | inactive | inactive | inactive | – | – | – | – | –
6 | CNC(=O)N(c1ccccc1)c1ccccc1 | inactive | inactive | inactive | inactive | inactive | inactive | inactive | – | – | – | – | –
7 | C=CC(=O)NCOCC(C)C | inactive | inactive | inactive | inactive | inactive | inactive | inactive | – | – | – | – | –
8 | O=C(Nc1ccccc1)Nc1ccccc1 | inactive | inactive | inactive | inactive | inactive | – | inactive | inactive | inactive | – | – | –
9 | CCC1(C)CC(=O)NC1=O (configuration not stated) | inactive | inactive | inactive | inactive | inactive | inactive | inactive | – | – | – | – | –
10 | COC(=O)c1cc(Cl)ccc1NS(=O)(=O)C(F)(F)F | inactive | inactive | inactive | inactive | inactive | – | inactive | inactive | inactive | inactive | – | –
11 | C[Si](NC1CCCCC1)(NC1CCCCC1)NC1CCCCC1 | inactive | inactive | inactive | inactive | inactive | inactive | inactive | – | – | – | – | –
12 | CCCCC(=O)O[C@]1(C(=O)CO)CC[C@H]2[C@@H]3CCC4=CC(=O)CC[C@]4(C)[C@H]3[C@@H](O)C[C@@]21C | inactive | inactive | inactive | inactive | inactive | inactive | – | – | – | – | – | –
13 | CO[C@H]1C=CO[C@@]2(C)Oc3c(C)c(O)c4c(O)c(c5c(c4c3C2=O)=NC2(CCN(CC(C)C)CC2)N=5)NC(=O)/C(C)=C\C=C/[C@H](C)[C@H](O)[C@@H](C)[C@@H](O)[C@@H](C)[C@H](OC(C)=O)[C@@H]1C | inactive | inactive | inactive | inactive | inactive | – | inactive | 53.3 µM (active) | inactive | – | – | –
14 | CC(=O)Oc1ccc(C(=C2CCCCC2)c2ccc(OC(C)=O)cc2)cc1 | inactive | inactive | inactive | inactive | inactive | inactive | inactive | – | – | – | – | –
15 | CC(COc1ccc(C(C)(C)C)cc1)OS(=O)OCCCl (configuration not stated) | inactive | inactive | inactive | inactive | inactive | – | inactive | 24.5 µM (active) | inactive | – | – | –
16 | COCCOC | inactive | inactive | inactive | inactive | inactive | – | – | 41.3 µM (active) | inactive | – | – | –
17 | CCC(C)(C)C1CCC(O)CC1 (configuration not stated) | inactive | inactive | inactive | inactive | inactive | inactive | inactive | – | – | – | – | –
18 | CCNC(=O)N1CCN(CCCC(c2ccc(F)cc2)c2ccc(F)cc2)CC1 | inactive | inactive | inactive | inactive | inactive | inactive | inactive | – | – | – | – | –
19 | CC(C)C(OC(=O)c1ccccc1)C(C)(C)COC(=O)c1ccccc1 (configuration not stated) | inactive | inactive | inactive | inactive | inactive | inactive | inactive | – | – | – | – | –
20 | Fc1ccccc1[C@@H](F)COC1CCC(Nc2ncnc3[nH]ncc23)CC1 (some centres not stated) | – | inactive | inactive | inactive | inactive | – | inactive | 12.2 µM (active) | inactive | – | – | –
21 | Cc1nccn1-c1ccc(Sc2cccc(C3(C(N)=O)CCOCC3)c2)cc1 | inactive | inactive | inactive | inactive | inactive | – | inactive | 5.45 µM (active) | inactive | – | – | –
22 | CC(C)CCCCCCOC(=O)CCCCC(=O)OCCCCCCC(C)C | inactive | inactive | inactive | inactive | inactive | inactive | – | – | – | – | – | –
23 | CCCCCCCCCCCC(=O)[O][Sn]([CH2]CCC)([CH2]CCC)[O]C(=O)CCCCCCCCCCC | inactive | inactive | inactive | inactive | inactive | 13.3 µM (active) | inactive | – | – | – | – | –
24 | O=C(Nc1ccc([N+](=O)[O-])cc1)Nc1ccc([N+](=O)[O-])cc1 | inactive | inactive | inactive | inactive | inactive | – | inactive | 2.37 µM (active) | inactive | – | – | –
25 | CC(=O)Oc1ccc2c(c1)CC[C@@H]1[C@@H]2CC[C@]2(C)[C@@H](O)CC[C@@H]12 | inactive | inactive | inactive | inactive | inactive | inactive | inactive | – | – | – | – | –
26 | CC(C)CCCC(=O)O | inactive | inactive | inactive | inactive | inactive | – | inactive | inactive | inactive | – | – | –
27 | CCCC(=O)O[C@]1(C(=O)COC(=O)CC)CC[C@H]2[C@@H]3CCC4=CC(=O)CC[C@]4(C)[C@H]3[C@@H](O)C[C@@]21C | inactive | inactive | inactive | inactive | inactive | – | – | – | – | – | 0.636% [at 19 µM] | -6.02% [at 15.8 µM]

From PubChem BioAssay (Tox21)
